# Only some compounds are listed: those with a hit (about 17% of all), similar ones and a draw of the others.
# TDP1 inh – qHTS Assay for Inhibitors of Tyrosyl-DNA Phosphodiesterase (TDP1). AID 485290, 2010. 350,000 compounds, 0.28% hits. Tyrosyl-DNA phosphodiesterase 1 (Homo sapiens), Q9NUW8. Potency, µM (titrated, usually from 130 µM), without a hit: at the top dose activity change, negative = inhibition, most hits filed as inhibitors. recombinant TDP1, AlphaScreen DNA substrate cleavage; further: on the % scale 0 is the no-effect control and ±100 the full control effect; nearly all actives have a fitted effect of over 40% in size
#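 Enzyme-compound mixtures sat 15 min at room temperature, followed by a 5 min reaction with 15 nM final substrate and 10 min with AlphaScreen beads. Recombinant human Tdp1 was used at 1 nM final.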
# TDP1 cell CPT – qHTS for Inhibitors of human tyrosyl-DNA phosphodiesterase 1 (TDP1): qHTS in cells in presence of CPT. chicken DT40 Tdp1-/-;hTDP1 cells + 20 nM CPT, ATP luminescence, 48 h. Potency, µM (doses to about 46.2 µM), inactives show top-dose activity change, negative = growth inhibition, usual class: inhibitors. 420,000 compounds, 12% hits. AID 686979, 2013; further: on the % scale 0 is the no-effect control and ±100 the full control effect; nearly all actives have a fitted effect of over 55% in size
#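 Cell growth measured by CellTiter-Glo luminescence after a minimum 48 h, 37 C compound exposure with 20 nM CPT in Tdp1-knockout DT40 cells stably expressing hTDP1, seeded 400/well; qHTS titration format.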
# TDP1 cell noCPT – qHTS for Inhibitors of human tyrosyl-DNA phosphodiesterase 1 (TDP1): qHTS in cells in absence of CPT; AID 686978, 2013; Potency, µM (series often up to 46.2 µM), for the others: at the highest dose activity change, negative = growth inhibition, most hits filed as inhibitors; DT40 Tdp1-/- hTDP1 cells, no CPT, ATP luminescence, 48 h; 420,000 compounds, 15% hits; further: on the % scale 0 is the no-effect control and ±100 the full control effect; nearly all actives have a fitted effect of over 55% in size
#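 Luminescent ATP content (CellTiter-Glo) served as the growth readout. Knockout chicken DT40 cells expressing human TDP1 were exposed to compounds without camptothecin for a minimum 48 hr at 37 °C.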
# ClpP mod – qHTS Assay for Activators of ClpP; ATP-dependent Clp protease proteolytic subunit (Bacillus subtilis (strain 168)), P80244; purified B. subtilis ClpP, FRET peptide cleavage, 20 min; Potency, µM (highest dose often 57.5 µM), for inactives: at the top dose activity change, negative = active; 340,000 compounds, 1.9% hits; AID 651965, 2013; active means well fitted falling curve with a large enough effect; inconclusive means small, poorly fitted or top-dose-only effect; inactive means no such curve, though single readings can be large or run the other way; further: the source files actives as falling curves though it sought activators and does not explain the sign; nearly all actives have a fitted effect of over 65% in size
#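 FRET quenching reversal measured ClpP activation: 10 microg/mL B. subtilis ClpP at pH 8 with the FRET-FV decapeptide, read at 430 nm after 320 nm excitation. The 20-min minus 0-min signal was scaled between DMSO/no-enzyme wells and ADEP (5.8 microM final).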
# * hit, by the source's call; ? = inconclusive; nt = not tested or not shown; [ ] = another dose, or the depositor's remark. Unless noted, the call rests on the fitted dose curve; in most records, active means well fitted curve in the direction sought with a large enough effect; inconclusive means small, poorly fitted or top-dose-only effect, or another doubt; inactive means no such curve, though single readings can be large; an effect the other way counts as inactive or inconclusive. Potency means the concentration at half of the fitted maximal effect.
SMILES,TDP1 inh,TDP1 cell CPT,TDP1 cell noCPT,ClpP mod
Cc1nc(SCC(=O)Nc2nc3ccccc3s2)c(C#N)c(C)c1C,-2%,?,?,1%
O=C(Nc1ccc(OC(=O)c2ccccc2)c(-c2nc3ccccc3s2)c1)c1ccccc1,0%,18µM*,?,-22%
CCS(=O)(=O)N1CCc2cc(C(=O)Nc3cc(Cl)ccc3C)ccc21,9%,29µM*,23µM*,52%
CC1CCCC(C)N1C(=O)c1ccccc1Nc1ccc(SC(F)F)cc1 (stereo not drawn),3%,23µM*,21µM*,-16%
CCCCCc1ccc(S(=O)(=O)Nc2cc(C)ccn2)cc1,7%,-11%,?,0%
CCOC(=O)C1CCN(c2cc3c(cc2NC(=O)c2cc(OC)ccc2Br)n(C)c(=O)n3C)CC1,8%,16µM*,12µM*,-28%
O=C(NCCCN1CCCC1=O)C1CCN(S(=O)(=O)c2cccc(C(F)(F)F)c2)CC1,-6%,-16%,-23%,-1%
c1ccc(CSc2ncnc3sccc23)cc1,nt,3%,11%,0%
COc1ccccc1-c1cnc(C(O)c2cc(C)c(OC)c(C)c2)[nH]1 (stereo not drawn),nt,23µM*,23µM*,-6%
O=C1CC(c2cccc([N+](=O)[O-])c2)c2ccc3ccccc3c2N1 (stereo not drawn),9%,26µM*,?,-1%
ClCc1ncc(-c2ccc(Cl)cc2)o1,6%,15µM*,16µM*,nt
O=C(CC(=O)c1cc(Cl)ccc1O)c1ccccc1,7%,2.3µM*,4.6µM*,11%
CCOn1c(=O)c(-c2ccc(Br)cc2)[n+]([O-])c2ccccc21,nt,5%,0%,-16%
CCOc1ccc2nc3cc(N=Nc4ccc(N)nc4N)ccc3c(N)c2c1,nt,5.8µM*,2.6µM*,1%
Cc1cc(C)c2[nH]c3nc(SCC(=O)O)nnc3c2c1,nt,-12%,2%,0%
COc1ccc([N+](=O)[O-])cc1NC(=O)C(C)Sc1nc(-c2ccccc2)cs1 (stereo not drawn),5%,18µM*,?,-3%
CC1(C)CC(NNCCC#N)=CC(=[N+]2CCCC2)C1,-3%,?,?,nt
COCCNC(=O)c1cc2n(n1)CCCN(Cc1ccc(C)cc1)C2=O,1%,-16%,-4%,-1%
CC(Nc1ccc(-c2nc(-c3ccccn3)no2)cc1[N+](=O)[O-])c1ccccc1 (stereo not drawn),-6%,-26%,-21%,2%
COc1ccc(-n2cc3c(c2-c2cccc(Br)c2)c(=O)n(C)c(=O)n3C)cc1OC,-3%,21µM*,13µM*,?
CCNc1ncc2nc(C)c(=O)n(C[C@H]3CCCO3)c2n1,nt,?,-17%,nt
COc1cc(-c2nnc(Sc3ccc(C(F)(F)F)cc3[N+](=O)[O-])o2)cc(OC)c1OC,2%,21µM*,23µM*,-8%
CC1(C(=O)NC2CCCC2)CCN1C(=O)Cc1ccc(-c2ccccc2)cc1 (stereo not drawn),nt,16µM*,23µM*,0%
O=C(/C=C/[C@H]1O[C@@H](n2cnc3c(NC(=O)c4ccccc4)ncnc32)[C@H](O)[C@@H]1O)N[C@@H](CO)Cc1c[nH]c2ccccc12,nt,-2%,2%,0%
Cc1ccc2nc(-c3cccnc3)c(NC3CCCCC3)n2c1,-2%,?,?,-1%
SMILES,TDP1 inh,TDP1 cell CPT,TDP1 cell noCPT,ClpP mod
O=C(Oc1ccccc1)N1CCC2(CC1)CCN(c1ccccn1)CC2,nt,16µM*,?,nt
COc1ccc(CN(C)CC(=O)NC(=O)NCc2ccccc2)c(OC)c1,-2%,?,?,-5%
COc1ccc2cnn(-c3ccc(OC(F)(F)Cl)cc3)c(=O)c2c1OC,5%,13%,2%,nt
Cn1c(=O)c2cc(C(=O)N3CCN(c4ccc(Cl)cc4)CC3)sc2c2ccccc21,5%,?,?,0%
COc1cc(C(CCN2CCCCC2)c2c(OC)cc(OC)c3c2OC(=O)CC3c2ccc(N(C)C)cc2)cc(OC)c1OC (stereo not drawn),24%,nt,nt,nt
Cc1ccc(-c2nc(CNC(=O)c3ccco3)cs2)cc1,4%,?,?,-8%
O=C(NCc1ccc2c(c1)OCO2)Nc1ccc([N+](=O)[O-])cc1,2%[56.1 µM],21µM*,4.1µM*,1%

# Bioassay records: PubChem, National Center for Advancing Translational Sciences (NCATS)
